Bioassay records (PubChem BioAssay)
An excerpt weighted towards active compounds, which were near 9.4% of everything screened.
Pf growth 96h – inhibits malaria parasite growth, 96 h; P. falciparum luciferase reporter growth, 96 h; Potency, µM (highest dose often 28.7 µM), for inactives: at the top dose activity change, negative = inhibition, usual class: inhibitors; AID 504834; 320,000 tested, 6.9% active; also: % is scaled to controls: 0 for no effect and ±100 for the full control effect
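Two-generation exposure (96 h) targets delayed-death phenotype. Reporter parasites carrying integrated firefly luciferase, in red cells at 2% hematocrit and 0.05% parasitemia final, kept at 37 C, 5% CO2; luminescence loss indicates inhibition.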
SARS PLP yeast – blocks SARS-CoV papain-like protease in a yeast assay; S. cerevisiae expressing SARS-CoV PLpro, growth rescue; Potency, µM (top dose mostly 32.9 µM), without a hit: top-dose activity, positive = growth rescue, actives largely listed as activators; 330,000 tested, 0.19% active; AID 485353; calls by dose curve; also: 0% is about no effect; nearly all actives have a fitted effect of over 55% in size
AMA1 RON2 block – AMA1-RON2 (P. falciparum) interaction inhibition. AlphaScreen AMA1-biotinylated RON2 peptide binding. Potency, µM (top dose mostly 58.2 µM), for the others: at the highest dose activity change, negative = inhibition, most hits filed as inhibitors. 360,000 tested, 0.2% active. AID 720542;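 also: 0% = vehicle wells and -100% = peptide control; nearly all actives have a fitted effect of over 45% in size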
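AMA1 (3D7) with his tag at 25 nM final met compounds first, then biotinylated RON2 peptide at 25 nM; detection used donor plus acceptor beads, 10 µg/mL apiece, read by AlphaScreen after 30 min at room temperature.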
Pf growth 48h – inhibits P. falciparum growth in the first generation, 48 h. 310,000 tested, 5.9% active. Potency, µM (titrated, usually from 28.7 µM), for the others: top-dose activity change, negative = inhibition, usual class: inhibitors. P. falciparum luciferase growth in erythrocytes, 48 h; also: % is scaled to controls: 0 for no effect and ±100 for the full control effect
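Luminescence readout; reporter = integrated firefly luciferase in P. falciparum. RBC culture at 2% hematocrit, 0.1% parasitemia final, 37 C/5% CO2; decreased signal taken as growth inhibition.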
* hit, by the source's call; ? = inconclusive; nt = not tested or not shown; [ ] = dose if it differs, or a comment. Unless noted, calls follow the shape of the dose curve; as a rule, active = well fitted curve in the direction sought with a large enough effect; inconclusive = small, poorly fitted or top-dose-only effect, or another doubt; inactive = no such curve, though single readings can be large; an effect the other way counts as inactive or inconclusive. Potency is read from the fitted curve at half-maximal effect.

SMILES | Pf growth 96h | SARS PLP yeast | AMA1 RON2 block | Pf growth 48h
CCC(=O)c1ccc(OCC(O)CNCCc2ccc(Cl)cc2)cc1 (stereo not drawn) | ? | -2% | 5% | 12µM*
Cc1ccnc(OC(C(=O)O)C(OCc2ccccc2)(c2ccccc2)c2ccc(C(F)(F)F)cc2)n1 (stereo not drawn) | ? | 5% | -1% | 6%
O=C(NC1CCN(Cc2ccccc2)CC1)c1cn(-c2ccccc2)nc1-c1cccnc1 | 2.3µM* | -4% | 6% | 3.7µM*
CCOc1ccc(-c2nnc3sc(COc4ccccc4)nn23)cc1 | 12µM* | -2% | 1% | -9%
COc1ccc(-c2nnc(SCc3c(C)noc3C)n2N)cc1OC | 12µM* | 0% | 0% | ?
COc1cccc(CNC(=O)CCCn2ncn3c(cc4occc43)c2=O)c1 | 4.7µM* | 0% | 2% | ?
O=C(Cc1c(F)cccc1Cl)Nc1cc(S(=O)(=O)N2CCCCC2)ccc1N1CCOCC1 | ? | 0% | -21% | 12µM*
COc1ccc(C(=O)Nc2ccc(C)cn2)cc1S(=O)(=O)N1CCCc2ccccc21 | ? | -2% | 0% | 12µM*
C=C(C)[C@@H]1CC=C(CN2CCC(N3CCC(C(=O)N4CCCC4)CC3)CC2)CC1 | 2% | -4% | -9% | 7.4µM*
O=C(COC(=O)CCS(=O)(=O)c1ccc(Cl)cc1)NCCc1ccc(Cl)cc1Cl | 9% | 1% | 0% | 7%
CC(=O)c1cccc(S(=O)(=O)N2CCCC(c3nc4c(nnn4Cc4ccc(C)cc4)c(=O)[nH]3)C2)c1 (stereo not drawn) | 28% | 0% | 7% | ?
Cc1cc(-c2ccccc2)n(-c2cc(N/N=C/c3ccccc3O)ncn2)n1 | -11% | -33% | 56% | 13µM*
O=Cc1ccc(Cl)c(Cl)c1 | 41% | -2% | 3% | 9%
CNC(=O)c1ccccc1Sc1ccccc1CO | -2% | 1% | -8% | -35%
COc1ccccc1NC(=S)NNC(=O)c1ccc(O)cc1 | 0.37µM* | 7% | -10% | nt
Cc1nc2cc(N3CCCCC3)c(NC(=O)c3cccnc3)cc2c(=O)n1Cc1ccccc1 | nt | -2% | -10% | 2.9µM*
O=c1c(-c2ccccc2)cocc1-c1ccccc1 | nt | nt | 1% | nt
CCOc1ccc(NC(=O)NC23CC4CC(CC(C4)C2)C3)cc1 | 9% | -16% | ? | -17%
CCC(C)[C@H](NC(=O)NCCCOC(C)C)C(=O)OC (stereo partly drawn) | 12µM* | -1% | -4% | -25%
CCC(C)Sc1cccc(-c2nc3ccc(Cl)cn3c2NCc2ccccc2)c1 (stereo not drawn) | 10µM* | 1% | 49% | 9.3µM*
CCNC(=O)CC1C(=O)N(c2ccccc2)C(=O)N1CCc1ccc(OC)cc1 (stereo not drawn) | 12µM* | -2% | 4% | 28%
CCN1CCN(c2cc(C)c3cc(NC(=O)c4cncc(Br)c4)ccc3n2)CC1 | 1.9µM* | 4% | -20% | 0.1µM*
O=C(Oc1cccc(C(=S)N2CCCCC2)c1)c1ccccc1 | 7.4µM* | 1% | -6% | 25%
COCCc1ncc(CN2CCC(C(=O)Nc3cccc(-c4cscn4)c3)CC2)cn1 | 12% | 3% | -3% | -7%
O=C(Nc1ccc(Oc2cccc(C(F)(F)F)c2)nc1)c1ccco1 | 13µM* | -4% | 5% | ?
SMILES | Pf growth 96h | SARS PLP yeast | AMA1 RON2 block | Pf growth 48h
Cc1ccc(NC(=O)c2ccc(S(=O)(=O)C(F)F)cc2)c(C)c1 | -5% | -9% | -4% | 25%
CC1CCCN(S(=O)(=O)c2ccc(C(=O)Nc3sc4c(c3C(N)=O)CCN(C)C4)cc2)C1 (stereo not drawn) | ? | 4% | 1% | ?
COc1ccc(C(=O)CN2C(=O)C(C)(C)Oc3ccc(C(=O)N4CCCCCC4)cc32)cc1 | 9.3µM* | -1% | 10% | nt
CN(CC(=O)Nc1cccc(F)c1)C(=O)c1cc(-c2cccs2)nn1-c1ccccc1 | 7% | 2% | -20% | -2%
CCOC(=O)C1=C(O)/C(=C/c2ccc(OCC(=O)O)c(OCC)c2)SC1=Nc1ccccc1 | ? | -1% | 6% | ?
O=C(NCCc1ccccc1)c1oc2ccccc2c1COc1ccccc1 | 13µM* | 5% | -13% | ?
CC(C)CCNC(=O)c1onc(CSc2ccncc2)c1C(=O)NCCC(C)C | -23% | -1% | -10% | -18%
